Data: PubChem BioAssay (NCI)
About 83,000 compounds went through this panel and 20% of them were active in at least one assay; those are over-represented in the sample as a whole.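 The test compound was applied at a single concentration to cells in 96-well plates for 48 hours, and percent growth was recorded.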 Activity calls are given as the source filed them. The calls were made as follows: active = growth percent below 10; inactive = the rest.

How the values were obtained:
Assay in all cases: NCI-60 one-dose screen, 48 h (100 = growth as untreated, 0 = no growth, -100 = all killed)
Details in all cases: 10 µM unless noted
HCT-15 colon = system: HCT-15 colon
HT29 colon = system: HT29 colon
SNB-75 CNS = system: SNB-75 CNS
SNB-19 CNS = system: SNB-19 CNS
U251 CNS = system: U251 CNS
PC-3 prostate = system: PC-3 prostate
SK-MEL-5 melanoma = system: SK-MEL-5 melanoma
LOX IMVI melanoma = system: LOX IMVI melanoma
SK-MEL-28 melanoma = system: SK-MEL-28 melanoma
SK-MEL-2 melanoma = system: SK-MEL-2 melanoma
EKVX NSCLC = system: EKVX NSCLC
SN12C renal = system: SN12C renal
UO-31 renal = system: UO-31 renal
TK-10 renal = system: TK-10 renal
CAKI-1 renal = system: CAKI-1 renal
A498 renal = system: A498 renal
CCRF-CEM leukemia = system: CCRF-CEM leukemia
MOLT-4 leukemia = system: MOLT-4 leukemia
ACHN renal = system: ACHN renal

Measured: growth

CCOC(=O)N1CCN(CCCCOc2ccc(C(C)(C)CC)cc2)CC1
inactive: HCT-15 colon 87.7% | HT29 colon 78.1% | SNB-75 CNS 106% | SNB-19 CNS 108% | U251 CNS 88.5% | PC-3 prostate 71.5% | SK-MEL-5 melanoma 88.6% | LOX IMVI melanoma 99.7% | SK-MEL-28 melanoma 100% | SK-MEL-2 melanoma 95.8% | EKVX NSCLC 99.1% | SN12C renal 95.7% | UO-31 renal 83.1% | TK-10 renal 120% | CAKI-1 renal 85.8% | A498 renal 108% | CCRF-CEM leukemia 73% | MOLT-4 leukemia 67.2%

Nc1ncnc2nc(Br)[nH]c12
inactive: HCT-15 colon 108% | HT29 colon 102% | SNB-75 CNS 87.2% | SNB-19 CNS 101% | U251 CNS 89.4% | PC-3 prostate 78.3% | SK-MEL-5 melanoma 100% | LOX IMVI melanoma 93.7% | SK-MEL-28 melanoma 114% | SK-MEL-2 melanoma 102% | EKVX NSCLC 105% | SN12C renal 100% | UO-31 renal 101% | TK-10 renal 96.2% | CAKI-1 renal 93% | A498 renal 98.1% | CCRF-CEM leukemia 94.3% | MOLT-4 leukemia 96.1%

COc1ccc2c(c1)c(-c1nc(-c3cn(C)c4ncccc34)cs1)cn2CCCN1CCCCC1
inactive: SNB-75 CNS 77.5% | SNB-19 CNS 55.2% | PC-3 prostate 51.1% | SK-MEL-5 melanoma 28.6% | LOX IMVI melanoma 28.3% | SK-MEL-2 melanoma 102% | EKVX NSCLC 61.6% | UO-31 renal 62.9% | TK-10 renal 89.7% | A498 renal 74.7% | MOLT-4 leukemia 23.4%
active: HCT-15 colon -69.9% | HT29 colon -16.5% | U251 CNS -18.4% | SK-MEL-28 melanoma -77.5% | ACHN renal 1.33% | CCRF-CEM leukemia 2.69%

N=c1ccc2nc3c(cc(N)c4ccccc43)oc-2c1
active: HCT-15 colon -69.9% | HT29 colon -63% | SNB-75 CNS -100% | SNB-19 CNS -94.7% | U251 CNS -87.8% | PC-3 prostate -39.3% | SK-MEL-5 melanoma -100% | LOX IMVI melanoma -95.6% | SK-MEL-28 melanoma -78.8% | SK-MEL-2 melanoma -36.1% | EKVX NSCLC -33.9% | SN12C renal -95.2% | UO-31 renal -78.7% | TK-10 renal -29.7% | CAKI-1 renal -60% | A498 renal -21.4% | CCRF-CEM leukemia -24.9% | MOLT-4 leukemia -44%

O=C1CNCCN1
inactive: HCT-15 colon 100% | HT29 colon 100% | SNB-75 CNS 92.6% | SNB-19 CNS 104% | U251 CNS 104% | PC-3 prostate 96.5% | SK-MEL-5 melanoma 101% | LOX IMVI melanoma 98.5% | SK-MEL-28 melanoma 105% | SK-MEL-2 melanoma 106% | EKVX NSCLC 101% | SN12C renal 97.8% | TK-10 renal 100% | ACHN renal 106% | CAKI-1 renal 93.1% | A498 renal 98% | CCRF-CEM leukemia 99.7% | MOLT-4 leukemia 94%

CCC1C(=O)COC1=O (stereo not given)
inactive: HCT-15 colon 103% | HT29 colon 62.7% | SNB-75 CNS 91% | SNB-19 CNS 99.3% | U251 CNS 85% | PC-3 prostate 74.3% | SK-MEL-5 melanoma 102% | LOX IMVI melanoma 93.2% | SK-MEL-28 melanoma 112% | SK-MEL-2 melanoma 87% | EKVX NSCLC 95.5% | UO-31 renal 95.7% | ACHN renal 103% | CAKI-1 renal 92.4% | A498 renal 91.4% | CCRF-CEM leukemia 85.4% | MOLT-4 leukemia 92.9%

Cc1cc(N(CCCNc2ccnc3cc(Cl)ccc23)Cc2ccco2)nc(N2CCOCC2)n1
inactive: HCT-15 colon 54.9% | HT29 colon 34.9% | SNB-75 CNS 73.5% | SNB-19 CNS 78.1% | U251 CNS 84% | PC-3 prostate 62.2% | SK-MEL-5 melanoma 54.5% | LOX IMVI melanoma 66% | SK-MEL-28 melanoma 77.6% | SK-MEL-2 melanoma 93.2% | EKVX NSCLC 67.6% | SN12C renal 67.4% | TK-10 renal 110% | A498 renal 59.1% | CCRF-CEM leukemia 69.2% | MOLT-4 leukemia 63.7%

Cc1ccncc1C(=O)O
inactive: HCT-15 colon 104% | HT29 colon 101% | SNB-75 CNS 86.6% | SNB-19 CNS 92.9% | U251 CNS 97.2% | PC-3 prostate 90.1% | SK-MEL-5 melanoma 106% | LOX IMVI melanoma 94% | SK-MEL-28 melanoma 95.4% | SK-MEL-2 melanoma 121% | EKVX NSCLC 97.5% | UO-31 renal 88.7% | TK-10 renal 123% | ACHN renal 97.2% | CAKI-1 renal 95.9% | A498 renal 89% | CCRF-CEM leukemia 140% | MOLT-4 leukemia 122%
